From publication PMC4336329 (PLoS ONE, 2015) come the findings set out here.

Screen size: about 310,000 compounds; about 14,000 (4.5%) showed an effect of 50% or more. Effects have a minus sign here. This excerpt belongs to a sample that is enriched for strong results.
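Also: peak tail current of the secondary pulse compared with the same well before compound.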

For this test, the target named is human ether-à-go-go-related gene (hERG) potassium channel (human, UniProt Q12809). Put plainly: primary screen, population patch clamp on CHO cells stably expressing hERG; higher = less effect of the substance.
human ether-à-go-go-related gene (hERG) potassium channel, sequence (Q12809 whole entry, looked up): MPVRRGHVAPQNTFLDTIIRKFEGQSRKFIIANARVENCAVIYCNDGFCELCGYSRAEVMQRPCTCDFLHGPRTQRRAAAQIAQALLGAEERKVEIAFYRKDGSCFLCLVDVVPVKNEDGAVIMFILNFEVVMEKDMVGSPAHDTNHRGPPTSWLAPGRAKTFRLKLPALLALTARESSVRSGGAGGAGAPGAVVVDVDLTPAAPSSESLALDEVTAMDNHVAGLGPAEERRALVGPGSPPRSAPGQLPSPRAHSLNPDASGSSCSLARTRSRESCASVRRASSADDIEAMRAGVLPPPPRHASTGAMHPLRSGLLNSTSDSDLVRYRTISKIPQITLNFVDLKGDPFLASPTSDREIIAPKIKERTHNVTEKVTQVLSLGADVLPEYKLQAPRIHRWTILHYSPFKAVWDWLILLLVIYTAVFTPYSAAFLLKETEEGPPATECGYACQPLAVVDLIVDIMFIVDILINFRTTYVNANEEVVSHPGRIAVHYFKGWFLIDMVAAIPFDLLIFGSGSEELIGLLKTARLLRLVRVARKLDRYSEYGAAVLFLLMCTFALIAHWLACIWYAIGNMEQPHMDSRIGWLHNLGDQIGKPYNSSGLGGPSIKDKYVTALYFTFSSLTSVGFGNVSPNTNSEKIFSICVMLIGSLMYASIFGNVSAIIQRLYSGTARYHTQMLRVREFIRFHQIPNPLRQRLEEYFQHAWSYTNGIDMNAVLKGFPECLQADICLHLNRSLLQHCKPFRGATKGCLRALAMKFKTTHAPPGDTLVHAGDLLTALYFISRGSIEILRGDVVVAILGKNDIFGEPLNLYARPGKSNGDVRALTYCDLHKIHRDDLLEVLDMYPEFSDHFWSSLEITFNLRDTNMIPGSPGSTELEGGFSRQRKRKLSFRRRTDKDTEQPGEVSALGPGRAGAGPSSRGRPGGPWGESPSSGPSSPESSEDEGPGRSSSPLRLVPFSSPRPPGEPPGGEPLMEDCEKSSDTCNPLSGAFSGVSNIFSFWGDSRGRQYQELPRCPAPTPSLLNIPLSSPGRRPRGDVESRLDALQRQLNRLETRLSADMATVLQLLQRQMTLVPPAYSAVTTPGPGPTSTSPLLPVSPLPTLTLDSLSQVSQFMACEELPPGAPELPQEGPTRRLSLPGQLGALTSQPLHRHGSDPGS
For `Cc1nc(SCC(=O)c2c(N)n(C3CC3)c(=O)[nH]c2=O)[nH]c(=O)c1CCO`, the “hERG current change (%, negative = inhibition) at 10uM” value was 17%.
As for `CCCCn1c(SCC(=O)NC2CCCC2)nc2ccccc2c1=O`, the “hERG current change (%, negative = inhibition) at 10uM” value is on record as -4.43%.
In the case of `CCC1=C(OC(=O)N(CC)CC)N2C(=O)OC(=NCC(=O)OC)[C@]2(C)[C@H]2C1=CC[C@H]1C(=O)NC(=O)[C@H]12` it was -15.5%; in that of `CC(C)CNC(=O)COC(=O)c1c2c(nc3ccccc13)CCC2`, 4.12%.
In the case of `Fc1ccccc1OCCCCCCN1CCCC1` it was -38.2%; in that of `O=C(NC(NC1CCS(=O)(=O)C1)C(Cl)(Cl)Cl)c1cccc(Cl)c1` (stereo not drawn), -7.37%; in that of `CCN(c1ccc(OC)cc1)S(=O)(=O)c1ccc2c(c1)CC(C)N2C(=O)C1CC1` (stereo not drawn), 19.5%.
Turning to `COc1ccc(CN(CCN(C)C)c2ccccn2)cc1.O=C(O)/C=C\C(=O)O`, the “hERG current change (%, negative = inhibition) at 10uM” value is listed as -38.5%.
To `CCn1c(-c2ccc(Cl)cc2)n[nH]c1=S` belongs 13.2%; to `CSc1nnc(NC(=O)c2ccc(C)c(S(=O)(=O)N3CCOCC3)c2)s1`, 0.594%; to `CC(=O)n1cc([C@H]2C=C(C(=O)NCc3ccccc3)O[C@@H](OCc3ccc(CO)cc3)C2)c2ccccc21`, 15.6%.
In the case of `CCn1cc(C(=O)NCc2ccco2)c(=O)c2cc(S(=O)(=O)N3CCc4ccccc4C3)ccc21` it was -15.3%; in that of `CNc1nc(-c2ccc3c(c2)CCN3C(=O)CC(C)(C)C)c(C)s1`, 38%.
Consider `CCc1ccc2oc(-c3ccc(NC(C)=O)cc3)nc2c1`, for which the “hERG current change (%, negative = inhibition) at 10uM” value was 10.7%.
To `CCN1CCCC1CNC(=O)Cn1cccc1C(=O)c1ccccc1` (stereo not drawn) belongs -3.53%.
For the compound `CCCC(c1nnnn1Cc1ccc(OC)cc1)N1CCN(C(=O)c2ccco2)CC1` (stereo not drawn), the “hERG current change (%, negative = inhibition) at 10uM” value was -51.3%.
Take `C=CCNC(=O)c1ccc(CN(c2ccc(OCC)cc2)S(=O)(=O)c2ccc(C)cc2)cc1`: the “hERG current change (%, negative = inhibition) at 10uM” value is given as -62%.
In the case of `Cc1cc(C)c(C)c(S(=O)(=O)N2CCN(CC(=O)Nc3ccc([N+](=O)[O-])cc3)CC2)c1C` it was 15.4%.
On to `O=C1CCc2cc(OCCCCc3nnnn3C3CCCCC3)ccc2N1`, for which the “hERG current change (%, negative = inhibition) at 10uM” value was -64.1%.
To `CCSc1nc2ccccc2n1Cc1cccc([N+](=O)[O-])c1` belongs -69.7%; to `Cc1cnccc1CN(C)Cc1cn(C)nc1-c1ccc(Oc2ccccc2)cc1`, -27.4%; to `Cc1nc2cc(NC(=O)NCc3ccco3)ccc2o1`, 9.7%.
In the case of `CN1CCN(c2ccccc2NC(=O)c2ccc(N3CCCC3)c([N+](=O)[O-])c2)CC1` it was -48.5%.
Regarding `CC(C)C1CC(c2csc(N)n2)CCO1` (stereo not drawn), the “hERG current change (%, negative = inhibition) at 10uM” value was 18.8%.
